Test results as given in the supplement of paper PMC12819154, “High-throughput peptide-centric local stability assay extends protein–ligand identification to membrane proteins, tissues and bacteria” (Nature Structural & Molecular Biology, 2025).

Columns and labels:
UniProt O54950 = experiment: log2 fold change of pooled soluble protein (PISA), ligand vs vehicle (log2 ratio); higher = more thermally stabilized; conditions: ligand concentration: 20 uM; assay format: PISA pool 52.9/55.5/58.6 C
UniProt P31938 = experiment: as above; conditions: ligand concentration: 20 uM; assay format: PISA pool 52.9/55.5/58.6 C
UniProt P41241 = experiment: as above; conditions: ligand concentration: 20 uM; assay format: PISA pool 52.9/55.5/58.6 C
UniProt Q3UHJ0 = experiment: as above; conditions: ligand concentration: 20 uM; assay format: PISA pool 52.9/55.5/58.6 C
UniProt Q5F2E8 = target: T1, UniProt Q5F2E8; experiment: as above; conditions: ligand concentration: 20 uM; assay format: PISA pool 52.9/55.5/58.6 C
T1 sequence (whole entry): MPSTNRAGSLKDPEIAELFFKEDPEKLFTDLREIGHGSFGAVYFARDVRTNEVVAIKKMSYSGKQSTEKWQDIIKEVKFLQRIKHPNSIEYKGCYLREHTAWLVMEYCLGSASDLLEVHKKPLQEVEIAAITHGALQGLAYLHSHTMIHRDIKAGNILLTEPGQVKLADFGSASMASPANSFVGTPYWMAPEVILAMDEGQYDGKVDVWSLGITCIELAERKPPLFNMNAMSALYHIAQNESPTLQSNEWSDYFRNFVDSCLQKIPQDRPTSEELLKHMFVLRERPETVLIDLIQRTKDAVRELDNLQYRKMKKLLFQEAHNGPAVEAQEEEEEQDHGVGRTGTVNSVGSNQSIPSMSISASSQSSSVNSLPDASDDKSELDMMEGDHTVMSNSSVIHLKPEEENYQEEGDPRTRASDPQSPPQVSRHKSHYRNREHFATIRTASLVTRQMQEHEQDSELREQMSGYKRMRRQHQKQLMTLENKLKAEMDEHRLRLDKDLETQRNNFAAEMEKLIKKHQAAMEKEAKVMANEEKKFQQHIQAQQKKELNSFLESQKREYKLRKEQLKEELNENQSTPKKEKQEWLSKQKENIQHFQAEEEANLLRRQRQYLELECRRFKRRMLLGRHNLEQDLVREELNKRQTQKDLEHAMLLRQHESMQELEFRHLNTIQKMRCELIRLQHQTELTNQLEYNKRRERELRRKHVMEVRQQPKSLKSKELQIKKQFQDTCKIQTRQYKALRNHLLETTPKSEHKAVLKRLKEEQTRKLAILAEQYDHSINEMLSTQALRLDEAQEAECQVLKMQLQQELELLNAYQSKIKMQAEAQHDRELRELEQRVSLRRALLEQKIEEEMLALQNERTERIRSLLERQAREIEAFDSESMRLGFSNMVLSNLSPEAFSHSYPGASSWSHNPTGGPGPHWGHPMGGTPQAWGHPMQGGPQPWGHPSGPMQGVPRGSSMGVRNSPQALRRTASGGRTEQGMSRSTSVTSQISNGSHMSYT

UniProt Q63932 = experiment: as above; conditions: ligand concentration: 20 uM; assay format: PISA pool 52.9/55.5/58.6 C
UniProt Q64464 = target: T2, UniProt Q64464; experiment: as above; conditions: ligand concentration: 20 uM; assay format: PISA pool 52.9/55.5/58.6 C
T2 sequence (whole entry): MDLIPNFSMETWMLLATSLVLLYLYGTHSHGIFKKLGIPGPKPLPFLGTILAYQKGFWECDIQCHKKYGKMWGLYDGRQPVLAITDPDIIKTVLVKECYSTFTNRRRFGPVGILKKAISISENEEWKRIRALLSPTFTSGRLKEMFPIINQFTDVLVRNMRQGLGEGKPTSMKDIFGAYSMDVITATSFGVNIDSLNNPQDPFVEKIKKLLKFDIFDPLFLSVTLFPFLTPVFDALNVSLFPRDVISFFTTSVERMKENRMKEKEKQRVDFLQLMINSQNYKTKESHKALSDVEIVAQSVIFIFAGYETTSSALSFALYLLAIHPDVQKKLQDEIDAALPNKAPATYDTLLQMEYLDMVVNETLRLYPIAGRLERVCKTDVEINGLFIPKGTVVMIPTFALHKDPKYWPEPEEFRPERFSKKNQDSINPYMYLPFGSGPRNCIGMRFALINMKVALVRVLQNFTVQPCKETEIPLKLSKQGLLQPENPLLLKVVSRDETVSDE

UniProt Q6PIU9 = target: T3, UniProt Q6PIU9; experiment: as above; conditions: ligand concentration: 20 uM; assay format: PISA pool 52.9/55.5/58.6 C
T3 sequence (whole entry): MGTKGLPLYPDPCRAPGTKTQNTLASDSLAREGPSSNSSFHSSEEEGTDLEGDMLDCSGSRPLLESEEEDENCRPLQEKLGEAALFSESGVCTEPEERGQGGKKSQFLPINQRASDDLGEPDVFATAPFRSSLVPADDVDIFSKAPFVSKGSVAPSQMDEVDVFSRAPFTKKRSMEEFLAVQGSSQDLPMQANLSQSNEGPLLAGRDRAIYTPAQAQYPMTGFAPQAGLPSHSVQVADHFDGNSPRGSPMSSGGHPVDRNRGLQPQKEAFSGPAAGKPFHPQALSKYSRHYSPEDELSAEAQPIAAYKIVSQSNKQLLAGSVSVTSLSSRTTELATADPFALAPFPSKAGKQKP

UniProt Q8BRK8 = experiment: as above; conditions: ligand concentration: 20 uM; assay format: PISA pool 52.9/55.5/58.6 C
UniProt Q8BTW9 = experiment: as above; conditions: ligand concentration: 20 uM; assay format: PISA pool 52.9/55.5/58.6 C
UniProt Q8BYY4 = target: T4, UniProt Q8BYY4; experiment: as above; conditions: ligand concentration: 20 uM; assay format: PISA pool 52.9/55.5/58.6 C
T4 sequence (whole entry): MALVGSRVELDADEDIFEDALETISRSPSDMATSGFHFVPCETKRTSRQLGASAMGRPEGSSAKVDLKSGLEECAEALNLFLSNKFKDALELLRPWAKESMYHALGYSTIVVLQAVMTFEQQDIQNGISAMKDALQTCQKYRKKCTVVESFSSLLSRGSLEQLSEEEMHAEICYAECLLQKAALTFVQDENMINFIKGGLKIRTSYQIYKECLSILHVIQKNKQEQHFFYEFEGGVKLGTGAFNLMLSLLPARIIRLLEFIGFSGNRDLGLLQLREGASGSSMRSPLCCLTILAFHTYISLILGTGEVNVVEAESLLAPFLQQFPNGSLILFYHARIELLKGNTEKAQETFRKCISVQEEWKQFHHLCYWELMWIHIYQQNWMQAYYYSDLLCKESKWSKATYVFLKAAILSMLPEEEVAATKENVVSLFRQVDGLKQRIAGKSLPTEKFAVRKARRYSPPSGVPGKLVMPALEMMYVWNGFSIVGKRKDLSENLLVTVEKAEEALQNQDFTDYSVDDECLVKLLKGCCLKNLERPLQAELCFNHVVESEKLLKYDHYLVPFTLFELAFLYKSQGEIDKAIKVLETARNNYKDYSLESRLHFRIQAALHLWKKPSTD

UniProt Q9EQ20 = experiment: as above; conditions: ligand concentration: 20 uM; assay format: PISA pool 52.9/55.5/58.6 C
UniProt Q9JI10 = target: T5, UniProt Q9JI10; experiment: as above; conditions: ligand concentration: 20 uM; assay format: PISA pool 52.9/55.5/58.6 C
T5 sequence (whole entry): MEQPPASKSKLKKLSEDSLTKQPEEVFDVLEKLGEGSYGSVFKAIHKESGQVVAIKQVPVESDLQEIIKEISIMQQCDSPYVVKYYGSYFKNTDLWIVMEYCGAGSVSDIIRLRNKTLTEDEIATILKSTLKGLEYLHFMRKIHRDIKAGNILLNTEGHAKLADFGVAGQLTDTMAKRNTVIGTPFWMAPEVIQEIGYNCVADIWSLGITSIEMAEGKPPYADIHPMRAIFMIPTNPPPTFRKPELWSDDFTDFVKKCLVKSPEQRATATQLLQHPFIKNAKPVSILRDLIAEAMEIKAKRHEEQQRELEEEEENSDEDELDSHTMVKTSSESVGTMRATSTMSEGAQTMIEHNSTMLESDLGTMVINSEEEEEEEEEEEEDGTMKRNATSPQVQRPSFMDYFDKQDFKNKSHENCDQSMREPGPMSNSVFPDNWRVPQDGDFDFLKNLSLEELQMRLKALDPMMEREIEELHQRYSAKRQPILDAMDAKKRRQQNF

UniProt Q9R092 = target: T6, UniProt Q9R092; experiment: as above; conditions: ligand concentration: 20 uM; assay format: PISA pool 52.9/55.5/58.6 C
T6 sequence (whole entry): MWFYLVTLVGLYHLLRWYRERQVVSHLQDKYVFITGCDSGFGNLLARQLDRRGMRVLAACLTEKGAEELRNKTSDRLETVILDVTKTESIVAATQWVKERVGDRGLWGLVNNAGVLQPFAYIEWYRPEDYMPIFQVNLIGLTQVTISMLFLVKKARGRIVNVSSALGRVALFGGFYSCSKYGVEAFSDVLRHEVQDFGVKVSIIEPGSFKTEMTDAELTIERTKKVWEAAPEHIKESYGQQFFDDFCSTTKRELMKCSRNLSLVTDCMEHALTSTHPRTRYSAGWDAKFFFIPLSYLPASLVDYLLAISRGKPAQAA

UniProt Q9R257 = target: T7, UniProt Q9R257; experiment: as above; conditions: ligand concentration: 20 uM; assay format: PISA pool 52.9/55.5/58.6 C
T7 sequence (whole entry): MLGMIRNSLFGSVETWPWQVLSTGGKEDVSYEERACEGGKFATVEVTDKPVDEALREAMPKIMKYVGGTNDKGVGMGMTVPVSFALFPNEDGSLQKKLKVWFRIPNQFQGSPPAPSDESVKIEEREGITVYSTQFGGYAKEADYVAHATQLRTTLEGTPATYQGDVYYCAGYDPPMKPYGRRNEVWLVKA

UniProt P0AEX5 = target: T8, UniProt P0AEX5; experiment: log2 fold change of tryptic peptide abundance, ligand vs vehicle (limited proteolysis) (log2 ratio); higher = more trypsin-susceptible (destabilized); conditions: peptide sequence: EAVMDSVVR; peptide start residue: 177; ligand concentration: 5 mM; sample: E. coli desalted lysate; replicate design: treated before aliquoting
T8 sequence (whole entry): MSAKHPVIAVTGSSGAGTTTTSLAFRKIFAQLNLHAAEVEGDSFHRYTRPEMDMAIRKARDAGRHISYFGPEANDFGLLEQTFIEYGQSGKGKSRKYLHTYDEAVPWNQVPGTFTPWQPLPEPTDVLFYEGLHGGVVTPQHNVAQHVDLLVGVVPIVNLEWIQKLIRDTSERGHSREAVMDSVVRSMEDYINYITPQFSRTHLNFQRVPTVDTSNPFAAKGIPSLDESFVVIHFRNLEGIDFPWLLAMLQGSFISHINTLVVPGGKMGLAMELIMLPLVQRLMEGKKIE
Procedure: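 HT-PELSA: desalted E. coli K-12 BW25113 lysate (with 12 mM MgCl2) incubated with 5 mM ATP (pH 7) or water for 30 min at 25 C, then a 4 min trypsin pulse at 22 C. Peptides were quantified by DIA-MS (4 replicates). Value is the peptide log2 fold change (treated/control); negative = stabilized. Scale: negative = ligand-stabilized region.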
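Throughout, for log2 fold change of tryptic peptide abundance, ligand vs vehicle (limited proteolysis): lysate desalted by size exclusion to strip endogenous ATP, peptide intensities built from DIA-NN precursor signals, and peptides missing any value discarded before comparison.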

UniProt Q8BTW9, sequence (Q8BTW9 whole entry): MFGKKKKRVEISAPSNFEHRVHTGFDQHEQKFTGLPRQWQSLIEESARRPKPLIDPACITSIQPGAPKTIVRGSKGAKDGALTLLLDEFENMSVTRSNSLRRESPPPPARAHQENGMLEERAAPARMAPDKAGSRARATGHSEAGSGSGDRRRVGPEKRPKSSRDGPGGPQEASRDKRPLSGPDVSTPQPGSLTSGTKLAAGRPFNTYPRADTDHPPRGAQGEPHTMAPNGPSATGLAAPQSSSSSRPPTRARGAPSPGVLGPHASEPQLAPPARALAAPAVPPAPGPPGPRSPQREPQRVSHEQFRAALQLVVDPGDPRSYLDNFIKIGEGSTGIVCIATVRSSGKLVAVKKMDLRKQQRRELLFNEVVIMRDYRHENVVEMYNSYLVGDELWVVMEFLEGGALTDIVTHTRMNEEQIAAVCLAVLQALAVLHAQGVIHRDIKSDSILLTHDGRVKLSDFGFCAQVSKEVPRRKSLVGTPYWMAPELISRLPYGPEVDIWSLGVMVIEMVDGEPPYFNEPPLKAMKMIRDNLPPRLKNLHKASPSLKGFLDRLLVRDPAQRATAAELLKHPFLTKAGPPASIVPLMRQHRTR
UniProt P41241, sequence (P41241 whole entry): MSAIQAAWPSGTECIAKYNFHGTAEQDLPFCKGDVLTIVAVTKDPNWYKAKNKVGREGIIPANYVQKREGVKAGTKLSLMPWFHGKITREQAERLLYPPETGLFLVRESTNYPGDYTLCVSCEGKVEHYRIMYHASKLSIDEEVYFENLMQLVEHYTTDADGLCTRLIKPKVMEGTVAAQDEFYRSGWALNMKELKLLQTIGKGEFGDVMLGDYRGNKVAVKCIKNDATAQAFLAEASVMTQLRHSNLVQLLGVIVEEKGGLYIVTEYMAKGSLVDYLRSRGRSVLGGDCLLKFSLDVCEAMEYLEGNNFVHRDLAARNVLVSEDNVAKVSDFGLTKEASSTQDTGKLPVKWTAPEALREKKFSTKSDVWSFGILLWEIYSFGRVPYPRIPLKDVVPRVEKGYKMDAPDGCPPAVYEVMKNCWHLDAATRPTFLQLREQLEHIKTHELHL
UniProt Q9EQ20, sequence (Q9EQ20 whole entry): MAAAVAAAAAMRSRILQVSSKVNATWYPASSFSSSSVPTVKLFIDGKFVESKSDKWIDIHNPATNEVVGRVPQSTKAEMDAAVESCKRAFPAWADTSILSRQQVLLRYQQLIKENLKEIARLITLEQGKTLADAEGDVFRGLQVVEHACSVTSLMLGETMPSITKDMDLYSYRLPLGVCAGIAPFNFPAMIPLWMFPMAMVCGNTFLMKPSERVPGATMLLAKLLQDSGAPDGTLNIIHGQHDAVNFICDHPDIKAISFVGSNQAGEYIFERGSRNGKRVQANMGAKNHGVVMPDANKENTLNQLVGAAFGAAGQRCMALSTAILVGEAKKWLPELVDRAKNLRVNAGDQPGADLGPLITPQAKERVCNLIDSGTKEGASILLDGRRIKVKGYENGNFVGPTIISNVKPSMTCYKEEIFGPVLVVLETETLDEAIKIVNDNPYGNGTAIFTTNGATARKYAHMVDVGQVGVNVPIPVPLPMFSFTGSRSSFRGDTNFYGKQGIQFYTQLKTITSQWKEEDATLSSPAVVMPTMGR
UniProt Q8BRK8, sequence (Q8BRK8 whole entry): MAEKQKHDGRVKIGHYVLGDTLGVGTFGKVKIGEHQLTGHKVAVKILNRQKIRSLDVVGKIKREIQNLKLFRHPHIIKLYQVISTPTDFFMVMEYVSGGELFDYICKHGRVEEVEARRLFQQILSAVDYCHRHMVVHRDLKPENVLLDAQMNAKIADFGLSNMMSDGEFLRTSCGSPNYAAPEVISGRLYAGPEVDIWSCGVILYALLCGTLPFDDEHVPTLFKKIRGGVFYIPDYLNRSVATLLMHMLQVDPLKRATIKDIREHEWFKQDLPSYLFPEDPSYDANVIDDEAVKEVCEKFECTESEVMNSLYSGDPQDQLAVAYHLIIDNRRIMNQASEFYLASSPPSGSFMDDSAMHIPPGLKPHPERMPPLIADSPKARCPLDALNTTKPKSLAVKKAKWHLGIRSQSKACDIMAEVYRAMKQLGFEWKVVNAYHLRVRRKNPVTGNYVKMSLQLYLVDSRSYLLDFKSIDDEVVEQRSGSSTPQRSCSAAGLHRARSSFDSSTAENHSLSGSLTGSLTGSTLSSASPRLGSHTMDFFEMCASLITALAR
UniProt O54950, sequence (O54950 whole entry): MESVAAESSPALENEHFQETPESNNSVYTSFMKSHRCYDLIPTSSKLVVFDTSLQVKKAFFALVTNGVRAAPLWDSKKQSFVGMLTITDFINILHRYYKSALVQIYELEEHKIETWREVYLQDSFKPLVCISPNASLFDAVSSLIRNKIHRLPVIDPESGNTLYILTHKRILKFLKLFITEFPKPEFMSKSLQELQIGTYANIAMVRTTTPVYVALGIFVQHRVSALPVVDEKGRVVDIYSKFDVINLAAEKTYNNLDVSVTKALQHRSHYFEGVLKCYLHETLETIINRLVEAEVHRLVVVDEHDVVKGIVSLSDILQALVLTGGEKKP
UniProt Q3UHJ0, sequence (Q3UHJ0 whole entry, looked up): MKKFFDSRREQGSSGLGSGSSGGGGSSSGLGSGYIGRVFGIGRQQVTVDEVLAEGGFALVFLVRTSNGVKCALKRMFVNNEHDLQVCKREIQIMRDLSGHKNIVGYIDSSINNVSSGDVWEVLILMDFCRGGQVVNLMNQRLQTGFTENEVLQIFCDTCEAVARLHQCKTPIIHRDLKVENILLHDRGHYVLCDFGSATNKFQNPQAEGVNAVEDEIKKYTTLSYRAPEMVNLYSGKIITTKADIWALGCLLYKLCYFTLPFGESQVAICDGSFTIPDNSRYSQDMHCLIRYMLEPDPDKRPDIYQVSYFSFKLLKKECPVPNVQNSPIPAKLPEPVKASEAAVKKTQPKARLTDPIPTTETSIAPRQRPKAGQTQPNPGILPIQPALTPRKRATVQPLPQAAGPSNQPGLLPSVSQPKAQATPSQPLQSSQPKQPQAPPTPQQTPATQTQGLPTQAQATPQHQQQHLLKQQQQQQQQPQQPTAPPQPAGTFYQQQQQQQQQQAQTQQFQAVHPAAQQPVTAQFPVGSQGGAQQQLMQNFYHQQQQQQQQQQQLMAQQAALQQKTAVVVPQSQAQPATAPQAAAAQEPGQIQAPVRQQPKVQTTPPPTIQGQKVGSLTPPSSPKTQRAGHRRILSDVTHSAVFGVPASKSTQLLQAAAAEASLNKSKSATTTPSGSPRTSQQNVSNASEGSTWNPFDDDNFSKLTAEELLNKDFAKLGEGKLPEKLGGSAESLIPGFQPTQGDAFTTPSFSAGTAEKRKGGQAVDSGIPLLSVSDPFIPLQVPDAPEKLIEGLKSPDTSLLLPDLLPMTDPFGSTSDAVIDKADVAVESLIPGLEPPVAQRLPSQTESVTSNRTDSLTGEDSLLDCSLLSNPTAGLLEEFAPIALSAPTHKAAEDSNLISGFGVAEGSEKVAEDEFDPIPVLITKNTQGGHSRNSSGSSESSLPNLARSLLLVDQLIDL
UniProt Q63932, sequence (Q63932 whole entry): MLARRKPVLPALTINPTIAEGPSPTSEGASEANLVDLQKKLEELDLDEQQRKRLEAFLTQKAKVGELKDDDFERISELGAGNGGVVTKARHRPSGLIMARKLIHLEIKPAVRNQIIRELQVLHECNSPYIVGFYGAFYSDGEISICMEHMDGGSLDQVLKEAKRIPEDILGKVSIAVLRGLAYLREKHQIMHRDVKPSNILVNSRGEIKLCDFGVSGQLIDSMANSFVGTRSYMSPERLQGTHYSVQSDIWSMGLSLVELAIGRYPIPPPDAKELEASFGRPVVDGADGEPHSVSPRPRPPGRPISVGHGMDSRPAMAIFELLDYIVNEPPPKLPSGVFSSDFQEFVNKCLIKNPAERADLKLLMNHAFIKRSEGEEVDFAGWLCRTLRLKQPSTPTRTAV
UniProt P31938, sequence (P31938 whole entry): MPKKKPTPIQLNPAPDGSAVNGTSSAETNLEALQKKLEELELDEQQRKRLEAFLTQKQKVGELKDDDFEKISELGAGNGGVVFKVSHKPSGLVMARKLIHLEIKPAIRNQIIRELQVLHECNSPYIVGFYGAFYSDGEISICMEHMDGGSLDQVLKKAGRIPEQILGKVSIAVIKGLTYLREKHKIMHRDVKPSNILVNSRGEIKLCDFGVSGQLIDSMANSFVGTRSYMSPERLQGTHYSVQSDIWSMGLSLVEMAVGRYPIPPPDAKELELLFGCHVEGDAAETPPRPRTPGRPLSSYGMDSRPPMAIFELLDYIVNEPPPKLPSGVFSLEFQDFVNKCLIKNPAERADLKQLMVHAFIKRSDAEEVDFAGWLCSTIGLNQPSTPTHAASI

| Structure (SMILES) | log2 fold change of pooled soluble protein (UniProt O54950) | log2 fold change of pooled soluble protein (UniProt P31938) | log2 fold change of pooled soluble protein (UniProt P41241) | log2 fold change of pooled soluble protein (UniProt Q3UHJ0) | log2 fold change of pooled soluble protein (UniProt Q5F2E8) | log2 fold change of pooled soluble protein (UniProt Q63932) | log2 fold change of pooled soluble protein (UniProt Q64464) | log2 fold change of pooled soluble protein (UniProt Q6PIU9) | log2 fold change of pooled soluble protein (UniProt Q8BRK8) | log2 fold change of pooled soluble protein (UniProt Q8BTW9) | log2 fold change of pooled soluble protein (UniProt Q8BYY4) | log2 fold change of pooled soluble protein (UniProt Q9EQ20) | log2 fold change of pooled soluble protein (UniProt Q9JI10) | log2 fold change of pooled soluble protein (UniProt Q9R092) | log2 fold change of pooled soluble protein (UniProt Q9R257) | log2 fold change (UniProt P0AEX5) |
| --- | --- | --- | --- | --- | --- | --- | --- | --- | --- | --- | --- | --- | --- | --- | --- | --- |
| CN[C@@H]1C[C@H]2O[C@@](C)([C@@H]1OC)n1c3ccccc3c3c4c(c5c6ccccc6n2c5c31)C(=O)NC4 [staurosporine] | 0.645 | 2.14 | 1.02 | 1.91 | 1.2 | 2.18 | 0.447 | 0.619 | 0.661 | 1.36 | 0.552 | 0.615 | 1.77 | 0.855 | 0.471 | – |
| Nc1ncnc2c1ncn2[C@@H]1O[C@H](COP(=O)(O)OP(=O)(O)OP(=O)(O)O)[C@@H](O)[C@H]1O [adenosine 5'-triphosphate] | – | – | – | – | – | – | – | – | – | – | – | – | – | – | – | 0.659 |
